Gal4-VP16 FLuc: inhibits Gal4-VP16 luciferase reporter, ROR gamma counter-screen | actives 3.5% (n = 310,000) | Potency, µM (doses to about 53.6 µM), for the others: at the top dose activity, negative = inhibition, usual class: inhibitors | AID 2546 | Drosophila S2 Gal4-VP16 UAS-luciferase, luminescence, 20 h;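 also: Gal4-VP16 expression switched on by copper sulfate through the metallothionein promoter; potency is read from the fitted curve at half-maximal effect; % is scaled to controls: 0 for no effect and ±100 for the full control effect; nearly all actives have a fitted effect of over 50% in size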
BRCA1 expr up: BRCA1 expression activation | MCF7-BRCA1-FFLuc reporter, luminescence, 48 h; response scale: scaled: vehicle 0%, 10 µM genistein 100% | actives 1.1% (n = 380,000) | Potency, µM (top dose mostly 46.1 µM), inactives show at the top dose activation, actives largely listed as activators | AID 624202; also: potency is read from the fitted curve at half-maximal effect; nearly all actives have a fitted effect of over 80% in size
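Activators of BRCA1 expression were detected as increased firefly luciferase luminescence in engineered MCF7 cells after 48 h compound incubation. Signals were scaled to genistein 10 microM as full activation.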
RORgamma inh: inhibitors of mouse ROR gamma transcriptional activity; actives 5.4% (n = 310,000); Drosophila S2 Gal4-RORgamma UAS-luciferase reporter, 20 h; P51450; Potency, µM (titrated, usually from 53.6 µM), without a hit: at the highest dose activity change, negative = inhibition, usual class: inhibitors; also: potency is read from the fitted curve at half-maximal effect; % is scaled to controls: 0 for no effect and ±100 for the full control effect; nearly all actives have a fitted effect of over 60% in size
Target sequence (P51450 whole entry, looked up, the tested form may be a part): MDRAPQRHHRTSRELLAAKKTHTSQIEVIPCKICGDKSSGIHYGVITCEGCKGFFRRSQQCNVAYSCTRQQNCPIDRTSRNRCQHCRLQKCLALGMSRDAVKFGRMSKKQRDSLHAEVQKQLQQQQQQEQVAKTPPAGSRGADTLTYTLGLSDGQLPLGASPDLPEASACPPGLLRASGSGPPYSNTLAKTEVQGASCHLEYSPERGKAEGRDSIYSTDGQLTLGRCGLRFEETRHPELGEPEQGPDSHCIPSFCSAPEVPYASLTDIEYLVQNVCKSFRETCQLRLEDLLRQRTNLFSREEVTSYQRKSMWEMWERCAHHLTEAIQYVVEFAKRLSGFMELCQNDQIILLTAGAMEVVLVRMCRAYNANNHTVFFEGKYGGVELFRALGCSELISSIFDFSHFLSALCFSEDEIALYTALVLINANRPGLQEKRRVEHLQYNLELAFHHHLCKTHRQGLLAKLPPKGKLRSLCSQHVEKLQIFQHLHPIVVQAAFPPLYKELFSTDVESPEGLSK
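Read-out: Photinus luciferase luminescence; inhibitors lower reporter signal. Insect Schneider cells with Gal4-ROR gamma fusion under metallothionein promoter, UAS reporter; 700 uM final copper sulfate induction, 20 hr, ambient temperature.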
ELG1 DNA repair: blocks ELG1-dependent DNA repair in HEK293T cells. HEK293T ELG1-luciferase reporter, luminescence, 16 h; DNA damage induced by 5-fluorouridine. Potency, µM (top dose mostly 46.1 µM), for the others: at the top dose activity change, negative = inhibition, most hits filed as inhibitors. actives 2.3% (n = 330,000); also: potency is read from the fitted curve at half-maximal effect; % is scaled to controls: 0 for no effect and ±100 for the full control effect; nearly all actives have a fitted effect of over 55% in size
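DMSO vehicle served as the neutral condition. Each well held 2,000 cells given 5-fluorouridine plus compound; after 16 hr at 37 °C/5% CO2, ONE-Glo was added and luciferase measured 30 min later.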
Giardia kill: Giardia lamblia killing | actives 0.15% (n = 340,000) | activity change, % at 7.66 µM, hits read low | Giardia lamblia trophozoite viability; in the data active = activity change below about -80%; inconclusive = between about -30% and that limit;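 also: parasites exposed to compound for two days anaerobically before the ATP read; % is scaled to controls: 0 for no effect and ±100 for the full control effect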
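Killing of trophozoites was scored by loss of ATP luminescence after a 48 hrs anaerobic exposure to compounds at 37 deg C, using 100 cells per well.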
p53 reactivator: mutant p53 re-activation in reporter cells. AID 504706. H1299 p53-A138V BP100-luciferase reporter, luminescence, 24 h. Potency, µM (doses to about 92.2 µM), for inactives: at the highest dose activity change, positive = activation, hits mostly activators. actives 0.063% (n = 320,000); also: potency is read from the fitted curve at half-maximal effect; % of control where 0% means no effect; nearly all actives have a fitted effect of over 45% in size
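H1299 (p53-null), stable ts p53-A138V + BP100-Luc; 1000 cells/well, Opti-MEM/10% FBS; cpd 4 pt, 1:5; 24 h, 37 deg C, 5% CO2; detection reagent 10 min RT; luminescence.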
An asterisk follows results filed as active; [ ] = another dose, or the depositor's remark. Compounds with a hit are over-represented: about 7.6% of the library has one in this group of screens. Unless noted, calls follow the shape of the dose curve; as a rule, active = well fitted curve in the direction sought with a large enough effect; inconclusive = small, poorly fitted or top-dose-only effect, or another doubt; inactive = no such curve, though single readings can be large; an effect the other way counts as inactive or inconclusive.

COc1ccc(Cl)cc1NC(=O)CC(=O)Nc1cc(Cl)ccc1OC was read as Gal4-VP16 FLuc -8%, BRCA1 expr up -37%, RORgamma inh 17%, ELG1 DNA repair 4%, Giardia kill 21 and p53 reactivator 6%.
`Cc1nc(CC(=O)Nc2nc(-c3ccccc3)cs2)cs1` gave Gal4-VP16 FLuc 18%, BRCA1 expr up 11µM*, RORgamma inh 38%, ELG1 DNA repair inconclusive, Giardia kill 21 and p53 reactivator inconclusive.
Screening Cc1ccsc1/C=N\NC(=O)c1ccc2c(c1)OCO2 returned Gal4-VP16 FLuc inconclusive, BRCA1 expr up inconclusive, RORgamma inh 7.1µM*, ELG1 DNA repair inconclusive, Giardia kill -3 and p53 reactivator 6%.
Screening COc1cccc(-c2cnc(C(O)c3ccccc3)[nH]2)c1 (configuration not stated) returned BRCA1 expr up 11µM*.
Screening Cc1ccccc1C(=O)NCCc1nnc(SCC(=O)Nc2nc(-c3ccccc3)cs2)n1C returned Gal4-VP16 FLuc inconclusive, BRCA1 expr up 60%, RORgamma inh 0%, ELG1 DNA repair inconclusive, Giardia kill 4 and p53 reactivator 7%.
CC(=O)c1c(N2CCN(Cc3ccccc3)CC2)nc(=S)n(Cc2ccccc2)c1C was read as Gal4-VP16 FLuc inconclusive, BRCA1 expr up -39%, RORgamma inh -10%, ELG1 DNA repair -27%, Giardia kill 34 and p53 reactivator 1%.
For O=C(CCc1ccc(S(=O)(=O)N2CCOCC2)cc1)N1CCCC1 the results were Gal4-VP16 FLuc 0%, BRCA1 expr up -1%, RORgamma inh -8%, ELG1 DNA repair 3%, Giardia kill 5 and p53 reactivator 0%.
For Cc1nc(C)c(-c2ccc(SCc3cccc(F)c3)nn2)s1 the results were Gal4-VP16 FLuc -6%, BRCA1 expr up 64%, RORgamma inh 1%, ELG1 DNA repair inconclusive, Giardia kill -9 and p53 reactivator 0%.
For COc1ccc(/C=C2\SC(=S)N(CCC(=O)NC3C=CS(=O)(=O)C3)C2=O)cc1 (configuration not stated) the results were Gal4-VP16 FLuc 3%, BRCA1 expr up -33%, RORgamma inh inconclusive, ELG1 DNA repair 28%, Giardia kill -25 and p53 reactivator -8%.
`COC(=O)/C(C#N)=C/c1c(-c2ccccc2)nc2n1CCS2` gave Gal4-VP16 FLuc 8%, BRCA1 expr up -6%, RORgamma inh 9%, ELG1 DNA repair 24%, Giardia kill -26 and p53 reactivator -3%.
`O=Cc1ccccc1-n1cccn1` gave Gal4-VP16 FLuc -9%, BRCA1 expr up -10%, RORgamma inh 1%, ELG1 DNA repair 0%, Giardia kill -21 and p53 reactivator 2%.
`CCOc1ccc(-c2nc(CSCC(=O)NC3CC3)c(C)o2)cc1` gave Gal4-VP16 FLuc inconclusive, BRCA1 expr up -91%, RORgamma inh 8.9µM*, ELG1 DNA repair 14%, Giardia kill 6 and p53 reactivator -6%.
`CC(C)N(C(=O)COC(=O)c1ccc(Cl)c(S(N)(=O)=O)c1)C(C)C` gave Gal4-VP16 FLuc -17%, BRCA1 expr up 6%, RORgamma inh -7%, ELG1 DNA repair 1%, Giardia kill -9 and p53 reactivator -2%.
`O=c1c(-c2ccc(O)cc2)coc2cc(OC3OC(CO)C(O)C(O)C3O)ccc12` (configuration not stated) gave Gal4-VP16 FLuc 0%, BRCA1 expr up 6.3µM*, RORgamma inh -1%, ELG1 DNA repair inconclusive, Giardia kill 4 and p53 reactivator inconclusive.
COc1ccc2nc(NC(=O)c3ccc(F)cc3)sc2c1 was read as Gal4-VP16 FLuc -6%, BRCA1 expr up inconclusive, RORgamma inh 11µM*, ELG1 DNA repair inconclusive, Giardia kill 10 and p53 reactivator inconclusive.
Screening C=CCNc1nc(N(c2ccccc2)c2ccccc2)nc(-n2ccnc2)n1 returned Gal4-VP16 FLuc -13%, BRCA1 expr up 2%[1.84 µM], RORgamma inh 11µM*, ELG1 DNA repair -3%, Giardia kill -4 and p53 reactivator -10%.
`O=c1c(Cl)c(Cl)cnn1Cc1ccc(F)cc1` gave Gal4-VP16 FLuc inconclusive, BRCA1 expr up -97%, RORgamma inh inconclusive, ELG1 DNA repair inconclusive, Giardia kill 9 and p53 reactivator -11%.
`O=C(Cn1ncc(Cl)c(Cl)c1=O)c1ccc(Cl)cc1` gave Gal4-VP16 FLuc -66%, BRCA1 expr up -97%, RORgamma inh inconclusive, ELG1 DNA repair inconclusive, Giardia kill 10 and p53 reactivator -25%.
CC1CC(=O)c2c(cc3c(-c4c(O)cc(O)c5c(O)c6c(cc45)OC(C)CC6=O)c(O)cc(O)c3c2O)O1 (configuration not stated) was read as Gal4-VP16 FLuc 13µM*, BRCA1 expr up -61%, RORgamma inh 5µM*, ELG1 DNA repair inconclusive, Giardia kill inconclusive and p53 reactivator -12%.
CSc1ccc(/C=N/n2c(C)cc(C)cc2=O)cc1 was read as Gal4-VP16 FLuc 2%, BRCA1 expr up 10µM*, RORgamma inh inconclusive, ELG1 DNA repair inconclusive, Giardia kill -8 and p53 reactivator 29%.
`CCN1CCc2nc(NC(=O)c3ccc4c(c3)OCCO4)sc2C1` gave Gal4-VP16 FLuc -17%, BRCA1 expr up 4.5µM*, RORgamma inh -42%, ELG1 DNA repair inconclusive, Giardia kill 3 and p53 reactivator 9%.
Screening NC(=S)N/N=C/c1ccc2ccccc2c1 returned Gal4-VP16 FLuc inconclusive, BRCA1 expr up 26%, RORgamma inh inconclusive, ELG1 DNA repair inconclusive, Giardia kill 18 and p53 reactivator 7%.
Screening O=C(Cc1cnn(-c2ccccc2)c1)c1ccc(O)c(O)c1O returned Gal4-VP16 FLuc 11%, BRCA1 expr up 5.6µM*, RORgamma inh 31%, ELG1 DNA repair inconclusive, Giardia kill -7 and p53 reactivator 26%.
O=C(Nc1nc2c(F)cc(F)cc2s1)c1ccco1 was read as Gal4-VP16 FLuc inconclusive, BRCA1 expr up inconclusive, RORgamma inh -38%, ELG1 DNA repair inconclusive and Giardia kill inconclusive.
`COc1ccc(C(=O)Nc2nc3ccccc3s2)cc1OC` gave Gal4-VP16 FLuc inconclusive, BRCA1 expr up 4.5µM*, RORgamma inh 14%, ELG1 DNA repair inconclusive, Giardia kill -11 and p53 reactivator -5%.
Screening NNC(=O)c1ccc(-c2cccc([N+](=O)[O-])c2)o1 returned Gal4-VP16 FLuc 15%, BRCA1 expr up 32%, RORgamma inh 5%, ELG1 DNA repair 1%, Giardia kill inconclusive and p53 reactivator 1%.

Assay outcomes from PubChem.
